Compound activity (PubChem BioAssay)
HIF-2a inh – blocks HIF-2a reporter activity | 786-0 RCC cells HIF-2a reporter, luciferase luminescence, overnight | inhibition, % at 18.8 µM | actives 0.72% (n = 360,000);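 active means inhibition of the luminescence signal of 40% or more relative to plate controls, in a single-dose primary screen at 18.75 µM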
Peg3 promoter – Peg3 promoter activity inhibition | inhibition, % at 20 µM | HeLa PEG-Prom luciferase reporter, luminescence, overnight | actives 1.7% (n = 360,000);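 active means inhibition of at least 50% at 20 µM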
CF NFkB inh – blocks PAF-induced NF-kB reporter in cystic fibrosis cells; KKLEB NF-kB-GFP reporter, GFP fluorescence overnight; inhibition, % at 5 µM; actives 0.86% (n = 360,000); AID 588850;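 active means at least 50% inhibition at 5 µM, scaled per plate between neutral and stimulator controls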;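 further: PAF is a Pseudomonas aeruginosa culture filtrate used as stimulus; plate controls were PAF-stimulated DMSO wells for no effect and unstimulated DMSO wells for full effect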
KKLEB tox – CF airway cell cytotoxicity counter-screen | KKLEB CF airway cells viability, ATPlite luminescence, overnight; hits give low values; cells stimulated with P. aeruginosa culture filtrate | activity change (cytotoxicity), % at 5 µM | actives 0.36% (n = 360,000) | AID 602141;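 active means corrected activity change at or below -50% at 5 µM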
Mdm2-MdmX inh – disrupts the human Mdm2-MdmX interaction | SaOS-2 split-luciferase Mdm2/MdmX complementation, luminescence | O15151+Q00987 | inhibition, % at 8 µM | actives 3% (n = 330,000);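 active means inhibition of at least 50% at 8 µM in the primary screen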
Target sequence (O15151 whole entry, looked up): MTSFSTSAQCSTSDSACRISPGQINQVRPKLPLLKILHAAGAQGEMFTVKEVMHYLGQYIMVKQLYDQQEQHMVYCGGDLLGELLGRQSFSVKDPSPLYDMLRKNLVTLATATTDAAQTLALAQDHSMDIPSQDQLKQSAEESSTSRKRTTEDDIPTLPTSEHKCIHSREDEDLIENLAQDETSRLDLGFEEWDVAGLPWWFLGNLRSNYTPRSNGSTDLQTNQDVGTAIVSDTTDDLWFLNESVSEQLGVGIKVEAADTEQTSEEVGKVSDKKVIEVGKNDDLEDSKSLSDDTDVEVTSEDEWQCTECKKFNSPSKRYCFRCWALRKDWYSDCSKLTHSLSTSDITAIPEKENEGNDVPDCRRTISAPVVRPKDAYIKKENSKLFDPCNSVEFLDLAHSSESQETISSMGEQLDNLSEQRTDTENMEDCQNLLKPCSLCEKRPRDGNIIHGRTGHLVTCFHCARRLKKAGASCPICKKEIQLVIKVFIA
Target sequence (Q00987 whole entry, looked up): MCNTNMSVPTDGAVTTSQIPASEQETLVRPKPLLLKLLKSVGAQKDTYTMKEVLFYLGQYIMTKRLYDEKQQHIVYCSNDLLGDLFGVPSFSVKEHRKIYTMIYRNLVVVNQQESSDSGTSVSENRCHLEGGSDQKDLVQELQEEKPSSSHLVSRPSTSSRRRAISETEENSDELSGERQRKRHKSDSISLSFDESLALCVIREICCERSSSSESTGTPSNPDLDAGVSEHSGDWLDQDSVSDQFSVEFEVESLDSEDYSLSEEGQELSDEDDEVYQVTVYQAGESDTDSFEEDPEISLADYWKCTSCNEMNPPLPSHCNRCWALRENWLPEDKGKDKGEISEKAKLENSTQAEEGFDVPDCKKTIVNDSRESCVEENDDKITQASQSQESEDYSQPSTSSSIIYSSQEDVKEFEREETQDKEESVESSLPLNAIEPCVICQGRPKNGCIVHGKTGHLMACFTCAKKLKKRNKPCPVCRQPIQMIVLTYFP
ABHD5-PLIN5 inh – ABHD5-PLIN5 protein interaction inhibition | inhibition, % at 4 µM | Split G. princeps luciferase complementation, luminescence, 4 h | actives 0.78% (n = 360,000) | Q00G26+Q8WTS1;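 active means inhibition above the mean inhibition across every tested compound plus 3 SD, cut at about 22% in these data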;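 further: 0% = DMSO only wells and the 100% control is not disclosed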
An asterisk follows results filed as active. Sampled rows, rich in hits. Any-hit rate of the full collection: about 4.6%.

Screening COCCN(CCOC)Cc1cc(=O)oc2cc(OC)ccc12 returned HIF-2a inh -0.3, Peg3 promoter -14.3, CF NFkB inh 3.1, KKLEB tox 2.8 and ABHD5-PLIN5 inh 8.4.
`COc1ccc(N2CC(O)=C(c3nc(-c4ccccc4)cs3)C2=N)cc1` gave HIF-2a inh -7.1, Peg3 promoter 3.1, CF NFkB inh 4.3, KKLEB tox 2.1, Mdm2-MdmX inh 1.7 and ABHD5-PLIN5 inh -6.6.
For COc1cc(/C=N/NC(=O)c2ccc(CN3c4cccc5cccc(c45)S3(=O)=O)cc2)cc(OC)c1O the results were HIF-2a inh 10.3, Peg3 promoter 56.8*, CF NFkB inh 69.1*, KKLEB tox -79.9*, Mdm2-MdmX inh 9.8 and ABHD5-PLIN5 inh -0.9.
COc1ccc(-c2sc3cc4c(cc3c2C#CC2(O)CCCCC2)OCO4)cc1 was read as HIF-2a inh 1.9, Peg3 promoter -22.7, CF NFkB inh 19.4, KKLEB tox -11.0, Mdm2-MdmX inh 5.6 and ABHD5-PLIN5 inh -12.3.
`COC(=O)c1ccc(COc2ccc(/C=C(\C#N)c3nc4ccccc4[nH]3)cc2OC)o1` gave HIF-2a inh -0.1, Peg3 promoter 10.0, CF NFkB inh -5.2, KKLEB tox -12.2, Mdm2-MdmX inh 32.4 and ABHD5-PLIN5 inh -2.0.
Screening CCN1CCN(c2ccc(NC(=O)COc3ccc(Cl)cc3C)cc2)CC1 returned HIF-2a inh -10.9, Peg3 promoter 20.3, CF NFkB inh 5.3, KKLEB tox -11.1, Mdm2-MdmX inh 25.4 and ABHD5-PLIN5 inh 5.3.
COCCCn1c(C(=O)Nc2ccc3c(c2)OCO3)cc2c(=O)n3cccc(C)c3nc21 was read as HIF-2a inh -14.0, Peg3 promoter 59.5*, CF NFkB inh 28.0, KKLEB tox -16.6 and ABHD5-PLIN5 inh -0.2.
Screening Cn1c(/C(C#N)=C/c2ccc(-c3ccc(S(N)(=O)=O)cc3)o2)nc2ccccc21 returned HIF-2a inh -9.7, Peg3 promoter 71.8*, CF NFkB inh -147.6, KKLEB tox -6.2 and ABHD5-PLIN5 inh 10.6.
Screening COc1ccc(S(=O)(=O)N2CCCCCC2)cc1NC(=O)c1c2c(nc3ccccc13)CCN(Cc1ccccc1)C2 returned HIF-2a inh 12.0, Peg3 promoter 43.4, CF NFkB inh -8.2, KKLEB tox -14.7, Mdm2-MdmX inh 1.0 and ABHD5-PLIN5 inh 7.4.
S=C(NCCC(c1ccccc1)c1ccccc1)Nc1ccc(Cl)cc1 was read as HIF-2a inh -35.0, Peg3 promoter 54.6*, CF NFkB inh 7.4, KKLEB tox -2.2, Mdm2-MdmX inh 37.2 and ABHD5-PLIN5 inh -10.7.
For CNc1ccc(-c2cccc([N+](=O)[O-])c2)cn1 the results were HIF-2a inh -99.5, Peg3 promoter -50.6, CF NFkB inh -17.6, KKLEB tox 1.7 and ABHD5-PLIN5 inh -6.0.
Screening COc1cccc(-c2nn(-c3ccccc3)cc2C(=O)n2nnc3ccccc32)c1 returned HIF-2a inh 13.5, Peg3 promoter 50.3*, CF NFkB inh 10.2, KKLEB tox -22.0, Mdm2-MdmX inh 6.0 and ABHD5-PLIN5 inh 3.4.
For Cc1nn(-c2cc(N3CCCCC3)ccc2N)c(=O)c2ccccc12 the results were HIF-2a inh 5.5, Peg3 promoter 0.2, CF NFkB inh -14.6, KKLEB tox -1.0, Mdm2-MdmX inh -4.5 and ABHD5-PLIN5 inh -11.7.
CN1CCCN=C1COC(=O)C(O)(c1ccccc1)C1CCCCC1 (stereo not drawn) was read as HIF-2a inh -7.2, Peg3 promoter -7.1, CF NFkB inh 18.7, KKLEB tox -63.7*, Mdm2-MdmX inh 5.9 and ABHD5-PLIN5 inh -3.7.
Screening Cc1c(NC(=O)c2cccc(NC(=O)COc3ccccc3C#N)c2)c(=O)n(-c2ccccc2)n1C returned HIF-2a inh 44.7*, Peg3 promoter 0.4, CF NFkB inh -22.7, KKLEB tox -4.6, Mdm2-MdmX inh 42.5 and ABHD5-PLIN5 inh 17.2.
COC(=O)N(C)C[C@H]1OCc2cnnn2CCCC(=O)N([C@H](C)CO)C[C@H]1C was read as HIF-2a inh 13.1, Peg3 promoter 0.3, CF NFkB inh -1.0, KKLEB tox -4.9 and ABHD5-PLIN5 inh -9.3.
Screening Cc1cccc2cc3c(N)c(C(=O)Nc4ccc(N5CCOCC5)cc4)sc3nc12 returned HIF-2a inh -21.0, Peg3 promoter 55.6*, CF NFkB inh -59.8, KKLEB tox -31.4, Mdm2-MdmX inh 48.2 and ABHD5-PLIN5 inh 0.1.
`COc1ccc(CNc2nc3c(c(=O)n(Cc4ccc(F)cc4)c(=O)n3C)n2C)cc1` gave HIF-2a inh 26.7, Peg3 promoter 50.3*, CF NFkB inh 23.0, KKLEB tox 24.2, Mdm2-MdmX inh 4.5 and ABHD5-PLIN5 inh -4.4.
Screening CC(=O)c1ccc(S(=O)(=O)Nc2ccc(C(=O)N(C)CC(=O)Nc3cccc(C)c3C)cc2)cc1 returned HIF-2a inh 6.2, Peg3 promoter -8.6, CF NFkB inh -13.0, KKLEB tox 0.2, Mdm2-MdmX inh -26.0 and ABHD5-PLIN5 inh -8.2.
Screening CN(C)CCNC(=O)c1cccc(-c2cnc3c(NC=O)cc(-c4ccccc4F)cn23)c1 returned HIF-2a inh -27.8, Peg3 promoter 95.5*, CF NFkB inh 0.2, KKLEB tox 8.6 and ABHD5-PLIN5 inh 3.4.
For Cc1[nH]n(-c2ccccc2)c(=O)c1C=Nc1ccc(S(=O)(=O)NC(N)=O)cc1 the results were HIF-2a inh 11.0, Peg3 promoter 2.8, CF NFkB inh -34.0, KKLEB tox 8.7, Mdm2-MdmX inh 4.9 and ABHD5-PLIN5 inh -7.5.
Screening COc1cc2c(cc1OC)C(c1ccc(-c3ccc(Cl)c(Cl)c3)o1)=NCC2 returned HIF-2a inh 2.4, Peg3 promoter 85.1*, CF NFkB inh -7.5, KKLEB tox -30.8, Mdm2-MdmX inh 31.8 and ABHD5-PLIN5 inh 1.2.
Screening COC(=O)Cc1ccc(OC2(C)CCN(Cc3csc4ccccc34)C2)cc1 (stereo not drawn) returned HIF-2a inh 14.0, Peg3 promoter 2.5, CF NFkB inh 6.1, KKLEB tox -1.0 and ABHD5-PLIN5 inh 0.8.
For Cc1c(NC(=O)c2ccc([N+](=O)[O-])o2)cccc1-c1nc2ncccc2o1 the results were HIF-2a inh 33.4, Peg3 promoter 83.4*, CF NFkB inh 96.5*, KKLEB tox -31.2, Mdm2-MdmX inh 28.6 and ABHD5-PLIN5 inh -7.2.
Screening Cc1ccc(S(=O)(=O)N(C(=O)c2ccncc2)c2ccc(OC(=O)c3ccncc3)cc2)c(C)c1 returned HIF-2a inh 24.1, Peg3 promoter 52.5*, CF NFkB inh 71.6*, KKLEB tox -50.5*, Mdm2-MdmX inh 14.0 and ABHD5-PLIN5 inh 6.0.
`COc1cc(/C=C(/C#N)C(=O)Nc2ccc(C)cc2)ccc1Oc1nc(Cl)ncc1F` gave HIF-2a inh 12.7, Peg3 promoter 51.1*, CF NFkB inh 13.7, KKLEB tox -19.5, Mdm2-MdmX inh 9.6 and ABHD5-PLIN5 inh -3.6.
For CC(C)(C)OC(=O)NCc1ccc(CNC(=O)c2[nH]cnc2C(=O)NCC(=O)OCc2ccccc2)cc1 the results were HIF-2a inh 13.4, Peg3 promoter 52.2*, CF NFkB inh -5.8, KKLEB tox -2.4, Mdm2-MdmX inh -3.7 and ABHD5-PLIN5 inh -0.2.
For CC1CCCC(NC(=O)Cn2cc(C(F)(F)F)cc(Cl)c2=O)C1C (stereo not drawn) the results were HIF-2a inh -5.6, Peg3 promoter 6.9, CF NFkB inh 9.8, KKLEB tox -13.1, Mdm2-MdmX inh -30.1 and ABHD5-PLIN5 inh 1.3.
For CC(=O)Nc1cc([N+](=O)[O-])ccc1N1CCOCC1 the results were HIF-2a inh 14.4, Peg3 promoter 4.5, CF NFkB inh 23.3, KKLEB tox 5.1, Mdm2-MdmX inh 7.0 and ABHD5-PLIN5 inh -0.7.
